Experimental data reported in PubChem BioAssay (NCATS).
Several values for one entry are separate records, joined by “and”; a condition that tells them apart may be missing. Equal values may be shown once. Inconclusive results are not listed. Activity calls are given as the source filed them. The call rests on the fitted dose curve; in most records, active means well fitted activation curve with a large enough effect; inconclusive means small, poorly fitted or top-dose-only effect; inactive means no such curve, though single readings can be large or run the other way. Positions of bridges follow the written chain, without caps; N, C: chain ends. Non-standard residues stand in square brackets, D forms with d. Residues, ends and D or L forms follow the SMILES beside them. hArg = N=C(N)NCCCC[C@H](N)C(=O)O; Mpa = O=C(O)CCS

biological target: Cellular tumor antigen p53 (Homo sapiens) (UniProt P04637); assay: Primary qHTS for small molecule compounds that upregulate eGFP-tagged delta133p53alpha (in N-terminal) cells. (AID 2060322); conditions: NCI-H358 eGFP-delta133p53alpha fluorescence, 24 h; activation: hits give high values; further: nearly all actives have a fitted effect of over 75% in size;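 on activation: series mostly up to about 56 µM; 0% = DMSO vehicle and 100% = reference activator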
Sequence (P04637 whole entry, looked up): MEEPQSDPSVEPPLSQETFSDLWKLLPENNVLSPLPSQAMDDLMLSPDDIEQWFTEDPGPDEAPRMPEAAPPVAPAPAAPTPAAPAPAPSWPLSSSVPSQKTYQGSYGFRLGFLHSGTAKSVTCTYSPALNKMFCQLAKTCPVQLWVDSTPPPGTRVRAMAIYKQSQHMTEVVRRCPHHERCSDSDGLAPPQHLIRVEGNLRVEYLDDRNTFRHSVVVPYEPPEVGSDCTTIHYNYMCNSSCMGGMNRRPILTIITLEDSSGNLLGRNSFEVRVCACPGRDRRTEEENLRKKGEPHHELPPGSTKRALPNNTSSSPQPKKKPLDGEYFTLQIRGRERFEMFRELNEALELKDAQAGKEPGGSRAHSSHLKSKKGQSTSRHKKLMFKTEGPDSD
Method in brief: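 NCI-H358 cells pre-induced 24 h with 10 ng/ml doxycycline to express N-terminal eGFP-delta133p53alpha, then dosed 24 h at 37C without doxycycline; fixed, Hoechst-stained, GFP intensity by laser scanning cytometry, normalized to DMSO (0%) and 57.5 uM 5-azacytidine (100%).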
Potency means the concentration at half of the fitted maximal effect.

Structure (SMILES) | activation | Potency
C[C@]12CC[C@H](O)CC1=CC[C@@H]1[C@H]2CC[C@]2(C)C(c3cccnc3)=CC[C@H]12 | -11.6% (inactive) | –
O=c1ccc2ccccc2o1 | 9.21% (inactive) | –
C[C@H](N)C(=O)N[C@@H](C)C(=O)NC1[C@H]2CN(c3nc4c(cc3F)c(=O)c(C(=O)O)cn4-c3ccc(F)cc3F)C[C@@H]12 (stereo not given in full) | -33.3% (inactive) | –
CCCCCCCCCCCCCCCC(=O)OC(C)C | -15.3% (inactive) | –
C[n+]1ccccc1/C=N/O | 15.3% (inactive) | –
Cc1cc2c(cc1S(N)(=O)=O)S(=O)(=O)CCC2 | -27.6% (inactive) | –
O=P(O)(O)OCC(O)CO (stereo not given) | -9.21% (inactive) | –
C1N2CN3CN1CN(C2)C3 | – | 27.6 µM (active)
C[C@H](O)C(=O)Nc1c(I)c(C(=O)NC(CO)CO)c(I)c(C(=O)NC(CO)CO)c1I | 10.9% (inactive) | –
COC(=O)c1ccc(O)cc1 | 7.34% (inactive) | –
CC1(C)CO[C@@H](CC(=O)O)CN1 | -5.86% (inactive) | –
CCCCOC(=O)CCCCCCCCC(=O)OCCCC | -7.53% (inactive) | –
CCc1cccc2c(CCO)c[nH]c12 | -27.7% (inactive) | –
Cc1ccc(N)cc1O | – | 28.2 µM (active)
C[N+](C)(C)CC[N+]1(C)Cc2c(Cl)c(Cl)c(Cl)c(Cl)c2C1 | -1.69% (inactive) | –
CC(CC1c2ccccc2CCc2ccccc21)CN(C)C (stereo not given) | -10% (inactive) | –
CO[C@H]1C[C@@H]2CC[C@@H](C)[C@@](O)(O2)C(=O)C(=O)N2CCCC[C@@H]2C(=O)O[C@H]([C@H](C)C[C@@H]2CC[C@H](OP(C)(C)=O)[C@H](OC)C2)CC(=O)[C@H](C)C=C(C)[C@@H](O)[C@@H](OC)C(=O)[C@H](C)C[C@H](C)C=CC=CC=C1C | 24.8% (inactive) | –
FC(F)(F)C(F)(F)C(F)(F)C(F)(F)C(F)(F)C(F)(F)C(F)(F)C(F)(F)Br | -14.1% (inactive) | –
COCC(=O)Nc1c(I)c(C(=O)NCC(O)CO)c(I)c(C(=O)N(C)CC(O)CO)c1I (stereo not given) | -4.18% (inactive) | –
N#CC(=C(N)Sc1ccc(N)cc1)c1ccccc1C(F)(F)F | 19.5% (inactive) | –

Structure (SMILES) | activation | Potency
CC(=O)N[C@@H](CO)C(=O)N[C@@H](CC(=O)O)C(=O)N[C@@H](CCCCN)C(=O)N1CCC[C@H]1C(=O)O (Ac-SDKP-OH) | -24.3% (inactive) | –
CCOC(=O)c1cccc(N)c1 | -1.67% (inactive) | –
CC(C)N(CC[C@H](c1ccccc1)c1cc(CO)ccc1O)C(C)C | 16.8% (inactive) | –
CCC(=O)NC[C@H](Cc1ccc(OCCc2nc(-c3ccccc3)oc2C)cc1)NC(C)=CC(=O)c1ccc(C(F)(F)F)cc1 | 17.2% (inactive) | –
CC(C)Cc1ccc(CC(=O)O)cc1 | -36.8% (inactive) | –
O=C1Nc2ccc(I)cc2C1=Cc1cc(Br)c(O)c(Br)c1 | – | 24.3 µM (active)
Cn1cc(C2=C(c3cn(CCCN)c4ccccc34)C(=O)NC2=O)c2ccccc21 | – | 24.3 µM (active)
C/C=C1\[C@H]2C=C(C)C[C@]1(N)c1ccc(=O)[nH]c1C2 | 5.08% (inactive) | –
N#CC(=Cc1ccc(O)c(O)c1)C(=O)NCc1ccccc1 | – | 34.3 µM (active)
CC(N)CCCC(C)(C)O (stereo not given) | -2.82% (inactive) | –
OC[C@@H](O)[C@@H](O)[C@H](O)[C@H](O)CO | -9.21% (inactive) | –
O=C(O)[C@H](CC(=O)N1C[C@@H]2CCCC[C@H]2C1)Cc1ccccc1 | -15.3% (inactive) | –
CC1(C)O[C@@H]2C[C@H]3[C@@H]4CCC5=CC(=O)CC[C@]5(C)[C@@]4(F)[C@@H](O)C[C@]3(C)[C@]2(C(=O)CCl)O1 | -1.67% (inactive) | –
Cc1c(I)c(=O)n(-c2ccccc2)n1C | -10.7% (inactive) | –
CC1CCc2cc(F)cc3c(=O)c(C(=O)O)cn1c23 (stereo not given) | 23.2% (inactive) | –
NC(=O)[C@@H]1CSSCCC(=O)N[C@@H](CCCCN=C(N)N)C(=O)NCC(=O)N[C@@H](CC(=O)O)C(=O)N[C@@H](Cc2c[nH]c3ccccc23)C(=O)N2CCC[C@H]2C(=O)N1 ([Mpa][hArg]GDWPC-NH2; disulfide 1-7) | 2.82% (inactive) | –
COc1cc(C(=O)NCc2ccc(OCCN(C)C)cc2)cc(OC)c1OC | 1.67% (inactive) | –
CN(C)CCOC(c1ccc(Cl)cc1)c1ccccn1 (stereo not given) | 15.3% (inactive) | –
O=C(c1cc(O)c(O)c(O)c1)c1ccc(O)c(O)c1O | 23.2% (inactive) | –
CN1CCCC(n2nc(Cc3ccc(Cl)cc3)c3ccccc3c2=O)CC1 (stereo not given) | 10.9% (inactive) and 17.6% (inactive) | –
